Here are results for 22 compounds from PubChem BioAssay (Tox21).

Records with an inconclusive call do not appear. A number with no mark means an inactive call. The source made the active and inactive calls. Unless noted, the call rests on the fitted dose curve; in most records, active means well fitted curve in the direction sought with a large enough effect in the repeat runs; inconclusive means weak or mixed curves; inactive means no such curve, though single readings can be large; an effect the other way counts as inactive or inconclusive.
On the % scale 0 is the no-effect control and ±100 the full control effect.

Test system in the first test: not listed separately
In words: qHTS assay to identify small molecule agonists of the retinoic acid receptor (RAR) signaling pathway (AID 1159553). Further: potency means the concentration at half of the fitted maximal effect. The note with it: C3RL4 RARE luciferase reporter, agonist, 6 h; series mostly up to 73.3 µM; activation: at the top concentration. In short, it runs like this:
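RARE-luc C3RL4 cells; overnight attachment 37 C/5% CO2; compound (DMSO) 6 hr; luciferase reagent, 30 min RT; luminescence read-out.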
For `O=[N+]([O-])c1ccc(F)c([N+](=O)[O-])c1`, the “activation” value was -4.47% [at 94.8 µM].
Take `Cc1ccc(N)cc1C`: the Potency is 69.1 µM (active).
For `O=S(=O)(Cl)c1ccccc1`, the “activation” value was -2.05% [at 94.8 µM].
The same measure, in the same setting: the value for `N#Cc1ccc(Cl)cc1` was -0.765%; that for `O=S(=O)(O)C(F)(F)C(F)(F)C(F)(F)C(F)(F)F` was -20.5% [at 94.8 µM].
Regarding `CC1(C)[C@H](C=C(Cl)Cl)[C@@H]1C(=O)O[C@@H](C#N)c1cccc(Oc2ccccc2)c1`, the “activation” value is -5.08%.
Still for that read-out and setting: with `C=CC(=O)NCNC(=O)C=C` the figure was 0.738%; with `CC(C)=CCOc1c2occc2cc2ccc(=O)oc12`, -0.0866%.
On the same count and under the same terms, with `CCOP(=O)(OCC)SCCSCC` the figure was 4.65%; with `CC1CC(CC2CCC(N)C(C)C2)CCC1N` (configuration not stated), -6.73% [at 94.8 µM].
On the same count and under the same terms, the value for `COc1cc(Cl)c(OC)cc1Cl` was -1.46%; that for `COC(=O)c1cncn1C(C)c1ccccc1` (configuration not stated) was 0.604%; that for `Oc1ccc(Cl)c(Cl)c1Cl` was -6.34% [at 94.8 µM].
As for `O=C(O)C(F)(F)C(F)(F)C(F)(F)C(F)(F)C(F)(F)C(F)(F)C(F)(F)C(F)(F)C(F)(F)F`, the “activation” value is 6.04%.
The same measure, in the same setting: the value for `CC(Cl)Cl` was 2.9%.
Regarding `Cc1ccccc1CCl`, the “activation” value was 0.0114%.
With `CCOP(=O)(OCC)Oc1ccc([N+](=O)[O-])cc1`, the Potency entry was “inactive”.
Take `O=[N+]([O-])c1cc(C(F)(F)F)cc([N+](=O)[O-])c1Cl`: the “activation” value was -5.82% [at 94.8 µM].
On the same count and under the same terms, the value for `C=CC(=O)OCC(C)O` (configuration not stated) was 5.18% [at 94.8 µM].

Test system in another test: not listed separately
The test is described as follows: qHTS assay to identify small molecule antagonists of the estrogen related receptor (ERR) signaling pathway - cell viability counter screen (AID 1224818). The note with it: ERR reporter cell line viability counter screen; series mostly up to 92.2 µM; viability change, negative = cytotoxic: at the top concentration. In short, it runs like this: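 Fluorescence from CellTiter-Fluor, read 30 min after reagent addition at 37 C, measured viability of ERR cells exposed to compounds for 17.5 h. Cells had settled 6 h before dosing.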
For `CC(=O)[C@H]1CC[C@H]2[C@@H]3CC[C@H]4C[C@](C)(O)CC[C@]4(C)[C@H]3CC[C@]12C`, the “viability change, negative = cytotoxic” value was 6.88% [at 46.1 µM].
On the same count and under the same terms, the value for `O=S(=O)(O)C(F)(F)C(F)(F)C(F)(F)C(F)(F)F` was 14.3%; that for `NCC(CC(=O)O)c1ccc(Cl)cc1` (configuration not stated) was 2.66% [at 46.1 µM]; that for `C=CC(=O)NCNC(=O)C=C` was -5.01%.
The same measure, in the same setting: with `CC(C)=CCOc1c2occc2cc2ccc(=O)oc12` the figure was -0.555% [at 46.1 µM]; with `c1ccc(C2CC2)c(OCC2=NCCN2)c1`, 9.6% [at 46.1 µM].

Test system in a further test: not listed separately
The test is described as follows: qHTS assay to identify small molecule antagonists of the estrogen related receptor (ERR) signaling pathway (AID 1224819;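 further: luminescence from an ERR-driven luciferase reporter measured with One-Glo reagent; nearly all actives have a fitted effect of over 50% in size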). The note with it: ERR reporter cell line, luciferase inhibition; series mostly up to 46.1 µM; activity change, negative = inhibition: at the top concentration. In short, it runs like this:
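Luminescence readout (One-Glo, 30 min, RT) of ERR cell line after 18 h compound exposure at 37 C; cells seeded 2,000/well, pre-incubated 6 h, compounds pinned from DMSO stocks.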
In the case of `CC(=O)[C@H]1CC[C@H]2[C@@H]3CC[C@H]4C[C@](C)(O)CC[C@]4(C)[C@H]3CC[C@]12C`, the “activity change, negative = inhibition” value is -10.5%.
On the same count and under the same terms, with `O=S(=O)(O)C(F)(F)C(F)(F)C(F)(F)C(F)(F)F` the figure was -0.802% [at 92.2 µM].
Still for that read-out and setting: the value for `NCC(CC(=O)O)c1ccc(Cl)cc1` (configuration not stated) was -3.58%.
The same measure, in the same setting: the value for `C=CC(=O)NCNC(=O)C=C` was 32.8% [at 92.2 µM]; that for `c1ccc(C2CC2)c(OCC2=NCCN2)c1` was 3.35%.

Test system in another test: not listed separately
The test is described as follows: qHTS assay to identify small molecule agonists of the estrogen related receptor (ERR) signaling pathway (AID 1224820). The note with it: ERR reporter cell line, luciferase agonist mode; series mostly up to 46.1 µM; activation: at the top concentration. The method, boiled down:
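An ERR cell line provided by NTP was seeded at 2,000 cells per well and allowed to settle for 6 h before compounds in DMSO were added. After 18 h at 37 C, luciferase activity was measured by One-Glo luminescence.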
As for `CC(=O)[C@H]1CC[C@H]2[C@@H]3CC[C@H]4C[C@](C)(O)CC[C@]4(C)[C@H]3CC[C@]12C`, the “activation” value was -17.6%.
Still for that read-out and setting: the value for `O=S(=O)(O)C(F)(F)C(F)(F)C(F)(F)C(F)(F)F` was -1.41% [at 92.2 µM]; that for `NCC(CC(=O)O)c1ccc(Cl)cc1` (configuration not stated) was -3.24%.
The same measure, in the same setting: with `CC(C)=CCOc1c2occc2cc2ccc(=O)oc12` the figure was -35.9%; with `c1ccc(C2CC2)c(OCC2=NCCN2)c1`, 3.52%.

The next test concerns estrogen-related receptor alpha (ERRalpha) with PGC-1alpha coactivator, human. In words: qHTS assay to identify small molecule antagonists of the estrogen related receptor signaling pathway with the pleiotropic PPARgamma coactivator (PGC) (AID 1224821; calls by dose curve;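 further: lower luminescence signal means antagonism of PGC/ERR signalling; nearly all actives have a fitted effect of over 50% in size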). The note with it: ERR/PGC reporter cell line, luciferase, antagonist mode; series mostly up to 92.2 µM; activity change, negative = inhibition: at the top concentration. The method, boiled down:
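A PGC/ERR cell line supplied by NTP is seeded, allowed 6 h at 37 C, and treated with test compounds in DMSO for 18 h. Signal is then measured as luciferase luminescence using One-Glo.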
For `CC(=O)[C@H]1CC[C@H]2[C@@H]3CC[C@H]4C[C@](C)(O)CC[C@]4(C)[C@H]3CC[C@]12C`, the “activity change, negative = inhibition” value was 2.88% [at 46.1 µM].
`O=S(=O)(O)C(F)(F)C(F)(F)C(F)(F)C(F)(F)F`: the “activity change, negative = inhibition” value is -11.1%.
The same measure, in the same setting: with `NCC(CC(=O)O)c1ccc(Cl)cc1` (configuration not stated) the figure was 3.9% [at 46.1 µM]; with `C=CC(=O)NCNC(=O)C=C`, 12.1%; with `CC(C)=CCOc1c2occc2cc2ccc(=O)oc12`, -5.7% [at 46.1 µM].
On the same count and under the same terms, with `c1ccc(C2CC2)c(OCC2=NCCN2)c1` the figure was -1% [at 46.1 µM].

Test system in the next test: not listed separately
The test is described as follows: qHTS assay to identify small molecule antagonists of the estrogen related receptor signaling pathway with the pleiotropic PPARgamma coactivator (PGC) cell viability counter screen (AID 1224822). The note with it: ERR/PGC reporter cell line viability counter screen; series mostly up to 92.2 µM; viability change, negative = cytotoxic: at the top concentration. The method, boiled down: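 Fluorescence read-out of CellTiter-Fluor after 30 min at 37 C; PGC/ERR cells, 2,000 per well, had been exposed to DMSO-dissolved compounds for 17.5 h following a 6 h pre-incubation.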
On to `CC(=O)[C@H]1CC[C@H]2[C@@H]3CC[C@H]4C[C@](C)(O)CC[C@]4(C)[C@H]3CC[C@]12C`, for which the “viability change, negative = cytotoxic” value was 11.9% [at 46.1 µM].
Take `O=S(=O)(O)C(F)(F)C(F)(F)C(F)(F)C(F)(F)F`: the “viability change, negative = cytotoxic” value is 6.31%.
The same measure, in the same setting: the value for `NCC(CC(=O)O)c1ccc(Cl)cc1` (configuration not stated) was -4.66% [at 46.1 µM]; that for `C=CC(=O)NCNC(=O)C=C` was 1.59%.
Turning to `CC(C)=CCOc1c2occc2cc2ccc(=O)oc12`, the “viability change, negative = cytotoxic” value was 4.56% [at 46.1 µM].
The same measure, in the same setting: the value for `c1ccc(C2CC2)c(OCC2=NCCN2)c1` was 9.23% [at 46.1 µM].
